# From article PMC4336329 (PLoS ONE, 2015)
# Among all 310,000 compounds or so, about 14,000 (4.5%) showed an effect of 50% or more. Effects have a minus sign here. The entries come from a sample that favours strong results as a whole.
# Molecular target: human ether-à-go-go-related gene (hERG) potassium channel (human, UniProt Q12809)
# Assay: primary screen, population patch clamp on CHO cells stably expressing hERG; higher = less effect of the substance
# 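Also: peak tail current of the secondary pulse compared with the same well before compound.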
# Sequence of human ether-à-go-go-related gene (hERG) potassium channel (Q12809 whole entry, looked up): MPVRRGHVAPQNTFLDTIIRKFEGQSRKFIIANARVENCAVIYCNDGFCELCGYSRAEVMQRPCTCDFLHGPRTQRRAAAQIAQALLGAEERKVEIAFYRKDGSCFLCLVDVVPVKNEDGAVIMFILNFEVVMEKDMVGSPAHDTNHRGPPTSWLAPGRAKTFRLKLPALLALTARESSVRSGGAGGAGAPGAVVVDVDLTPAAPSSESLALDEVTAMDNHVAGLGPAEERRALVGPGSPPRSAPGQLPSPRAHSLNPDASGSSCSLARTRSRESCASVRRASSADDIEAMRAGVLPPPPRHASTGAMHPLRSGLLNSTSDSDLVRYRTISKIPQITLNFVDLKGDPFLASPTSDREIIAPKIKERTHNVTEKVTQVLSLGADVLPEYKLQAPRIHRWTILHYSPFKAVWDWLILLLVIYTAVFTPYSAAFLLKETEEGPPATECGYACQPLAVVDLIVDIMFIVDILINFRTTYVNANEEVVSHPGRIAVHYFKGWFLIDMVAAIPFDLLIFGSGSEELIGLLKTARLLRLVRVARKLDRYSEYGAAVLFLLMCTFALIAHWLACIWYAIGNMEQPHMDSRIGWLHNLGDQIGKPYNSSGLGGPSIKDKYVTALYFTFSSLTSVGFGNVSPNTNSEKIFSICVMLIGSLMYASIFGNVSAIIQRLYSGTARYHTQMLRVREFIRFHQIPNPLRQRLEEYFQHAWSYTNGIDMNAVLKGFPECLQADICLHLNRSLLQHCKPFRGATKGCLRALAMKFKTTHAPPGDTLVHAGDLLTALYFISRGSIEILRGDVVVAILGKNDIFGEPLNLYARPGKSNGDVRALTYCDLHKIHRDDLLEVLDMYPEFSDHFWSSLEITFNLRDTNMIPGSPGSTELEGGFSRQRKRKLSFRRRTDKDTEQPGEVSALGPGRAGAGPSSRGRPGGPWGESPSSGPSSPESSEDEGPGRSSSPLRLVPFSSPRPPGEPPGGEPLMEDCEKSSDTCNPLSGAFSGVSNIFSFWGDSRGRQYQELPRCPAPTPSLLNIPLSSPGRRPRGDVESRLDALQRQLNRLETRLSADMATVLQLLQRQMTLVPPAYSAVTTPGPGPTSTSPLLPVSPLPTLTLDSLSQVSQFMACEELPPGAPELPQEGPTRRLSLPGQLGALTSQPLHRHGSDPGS
row,Compound,"hERG current change (%, negative = inhibition) at 10uM"
1,COc1cc(C(=O)N2CCN(c3ccccc3Cl)CC2)ccc1OCC(=O)N1CCOCC1,-28.6%
2,O=C(NCCNC1CCN(Cc2ccccc2)CC1)c1cccs1,-15.2%
3,COc1ccc2[nH]c(=O)c(CN(c3ccccc3)S(=O)(=O)c3ccccc3)cc2c1,11.2%
4,CCOc1cccc(CN2CCC(n3nccc3NC(=O)C3CCCC3)CC2)c1,-55.3%
5,COc1ccc(C(=O)C2CN(C)CC2c2ccc(Cl)cc2)cc1 (stereo not shown),-73.1%
6,O=[N+]([O-])c1ccc(/C=N/Nc2nc(N3CCCC3)nc(N3CCCC3)n2)o1,1.41%
7,CS(=O)c1ccccc1COC(=O)Nc1ccccc1 (stereo not shown),9.76%
8,NC(=O)NCc1cccs1,7.27%
9,CCOC(=O)c1cc2c(=O)n3ccccc3nc2n(C(C)C)c1=NC(=O)c1c(-c2c(F)cccc2Cl)noc1C,2.48%
10,CSc1ncc(CN2CCc3c([nH]c4ccccc34)C2c2cccc(C)n2)cn1 (stereo not shown),-13.8%
11,CC(=O)c1ccc(NC(=O)CS(=O)(=O)c2cn(CC(=O)N3CCOCC3)c3ccccc23)cc1,-58.6%
12,CCN(CC)c1cc(NCCO)c([N+](=O)[O-])c2nonc12,-25.1%
13,O=C1NC(=O)N(c2ccccc2F)C(=O)/C1=C/c1ccc(Sc2nc3ccccc3[nH]2)o1,-4.03%
14,Cc1ccc(-c2nc(CSCC(=O)NCCCN3CCOCC3)c(C)o2)cc1,14.1%
15,CCCCCc1nc2c(c3c1CCCC3)CCCC2,-71.7%
16,CC(C)(C)C(=O)Nc1ccc(-c2cc3cc(Cl)ccc3o2)cc1,8.12%
17,Oc1ccc(N2CCN(c3nc(-c4cccs4)nc4ccccc34)CC2)cc1,16.5%
18,COc1ccc(-n2ncc3c2CC(C)(C)CC3NC(=O)c2ccc(OC)o2)cc1 (stereo not shown),-50.2%
19,Cc1ccc(OCC(=O)Nc2nnc(S(=O)(=O)N3CCC(C)CC3)s2)cc1,19.2%
20,CCOc1cc(C)c(C(C)C)cc1S(=O)(=O)n1cnc(C)c1,-18.7%
21,Cc1nc2cc(-c3cccc(F)c3)nn2c(C)c1CCC(=O)N1CCN(c2ccccn2)CC1,-13.1%

row,Compound,"hERG current change (%, negative = inhibition) at 10uM"
1,CCCc1c(C)nc2ccc(OC)cc2c1SCCC(=O)O,10.4%
2,CCn1c(CNc2ccc(F)cc2)nnc1SCC(=O)Nc1ccccc1OC,-30.2%
3,O=C(/C=C/c1ccccc1)N1CCN(c2ccccn2)CC1,-42.8%
4,CCOc1cc(NC(=O)c2ccccc2C)c(OCC)cc1NC(=O)C1=Cc2ccccc2OC1,9.99%
5,Cc1cc(=O)c2ccc3ccccc3c2[nH]1,7.45%
6,Cc1nn(Cc2c(Cl)cccc2Cl)c(C)c1NC(=O)/C=C/c1cnn(C)c1C,8.85%
7,CCCCN(C)Cc1c(C)[nH]c2c(Cl)cccc2c1=O,-38.7%
8,Cc1cc(=O)oc2cc(OCC(=O)NC3CCN(Cc4ccccc4)CC3)ccc12,-63.9%
9,CCOc1ccc(OCC)c(NC(=O)C2CCCN2S(=O)(=O)c2cccc3cccnc23)c1 (stereo not shown),-4.43%
10,Cc1cc(C)nc(N2CCN(C(=O)CCC(=O)Nc3nnc(CC(C)C)s3)CC2)n1,-6.7%
11,CCOc1ccc(C(=O)NCCN2CCCCC2)c(OCC)c1,-23.1%
12,CCN1CCN(C(=O)/C(=C/c2ccco2)NC(=O)c2ccccc2)CC1,-70.4%
13,COc1ccc(Cl)cc1NC(=O)COC(=O)C1CC1,-0.403%
14,C/C(CC(=O)NCc1ccco1)=N\NC(=O)COc1ccc(Cl)cc1Cl,-65.6%
15,COc1cccc2c1c(NC(=O)Nc1ccc(F)cc1F)nn2C,15.3%
16,Nc1ccc2nc(SCC(=O)c3ccccc3)sc2c1,9.11%
17,COc1cc2nc(Nc3ccc(C)c(Cl)c3)nc(N)c2cc1OC.Cl,4.1%
18,CSc1ccccc1NC(=O)c1cc(S(=O)(=O)N(C)C)ccc1N1CCCC1,-54.7%
19,Cc1cc2nc3n(c2cc1C)CC1CC(C(=O)NCCC(C)C)N(C)C31 (stereo not shown),1.81%
20,O=C1NCN(c2ccccc2)C12CCN(CCCC(c1ccc(F)cc1)c1ccc(F)cc1)CC2,-75.8%
21,Cc1ccsc1C1C(C#N)=C(N)OC2=C1C(=O)CC(C)(C)C2 (stereo not shown),-6.69%

row,Compound,"hERG current change (%, negative = inhibition) at 10uM"
1,O=C(O)CCC(=O)NNc1nc(-c2ccccc2)c2cc(Cl)ccc2n1,14.4%
2,Cc1onc(-c2ccccc2)c1C(=O)OCC(=O)Nc1ccc(C#N)cc1,-27.7%
3,CCOc1ccc(N2CC(C(=O)Oc3ccccc3)CC2=O)cc1 (stereo not shown),-10.9%
4,O=C1CCCc2ccccc2N1Cc1cccc(Cl)c1,-16.3%
5,CC(C)(C)NC(=O)NC(=O)C[n+]1ccc(Cc2ccc([N+](=O)[O-])cc2)cc1.[Cl-],-5.27%
6,CC(/C=N/NC(=O)Cn1cnc2c1c(=O)n(C)c(=O)n2C)=C\c1ccco1,-10.2%
7,Cc1cc(OCC(=O)NC2CCN(Cc3ccccc3)CC2)c2c(C)cc(=O)oc2c1,-21.4%
8,O=C(C1CC1)N1N=C(c2ccc(Cl)cc2)CC1(O)C(F)(F)F (stereo not shown),-0.113%
9,CN(C)C(=S)NC(=NCc1ccc([N+](=O)[O-])cc1)c1ccccc1,-90.7%
10,Cc1ccc(O)c(C(=O)c2cnc3onc(-c4ccc(F)cc4)c3c2)c1,4.58%
11,Cc1ccc(Cl)cc1NC(=O)CC1NC2CCCCC2NC1=O (stereo not shown),17.6%
12,CCCCCNC(=O)c1cccnc1SCC(=O)Nc1ccccc1OC,-65.6%
13,CCC1CCCCN1CCCNC(=O)Cn1ncc2c([nH]c3ccc(C)cc32)c1=O (stereo not shown),-6.66%
14,Cc1cc(OC(C)C(=O)NCc2ccncc2)c2c(C)cc(=O)oc2c1 (stereo not shown),-49.2%
15,CCC(C)N(CCNC(=O)c1ccc2c(c1)NC(=O)c1ccccc1S2)C1CCCCC1 (stereo not shown),-66.4%
16,CCC(=O)Nc1sc2c(c1C(=O)OC)CCN(Cc1ccccc1)C2.Cl,-62.9%
17,O=C1Nc2ccc(S(=O)(=O)N3CCCC3)c3cccc1c23,-7.57%
18,O=C(N/N=C/c1ccc([N+](=O)[O-])cc1)c1cccc2cc[nH]c12,12.4%
19,CCN1CCN(c2ccc(S(=O)(=O)N3CCCCC3)cc2NC(=O)/C=C/c2ccc(OC)c(OC)c2)CC1,-31.4%
20,C/C(=N\NC(=O)CNc1ccccc1)c1ccccc1,-12.8%
21,O=C(CCCc1ccccc1)c1ccc2c(c1)OCCO2,-5.25%

row,Compound,"hERG current change (%, negative = inhibition) at 10uM"
1,CC1CCCCN1C(=O)COC(=O)C1CCN(S(=O)(=O)c2c(Cl)cccc2Cl)CC1 (stereo not shown),-56.4%
2,O=S(=O)(c1cccs1)N1CN(Cc2ccc(Cl)cc2)c2nc3ccccc3nc21,3.75%
3,CCOC(=O)c1c(N)c2cc([N+](=O)[O-])cnc2n1C,17.3%
4,COc1nccc(C(F)(F)F)c1C(=O)NC(=O)Nc1ccccc1,-8.51%
5,Cc1ccccc1CN1C(=O)c2ccccc2Sc2ccc(C(=O)NCCN3CCOCC3)cc21,-69.6%
6,CCc1ccccc1NC(=O)CN1CCN(CC(=O)Nc2cc(C)ccc2OC)CC1,-28.4%
7,O=C(O)CCc1nc2cc(C(F)(F)F)ccc2n(Cc2ccccc2)c1=O,23.8%
8,C=CCOc1ccc(/C=N/NC(=O)C(=O)N2CCCCCC2)cc1OC,16.5%
9,Cc1nc(C(C)N(C)Cc2c(C(=O)N3CCCCC3)nc3c(C)cccn23)c(C)s1 (stereo not shown),-22.7%
10,CCOc1ccc(CCNC(=O)COC(=O)Cc2ccc(F)cc2)cc1OCC,-26.6%
11,c1ccc(C[C@H]2CN=C(Nc3ccccc3)N2CCC2CCCC2)cc1,-70.4%
12,COc1ccccc1-[n+]1c(C)cc(/C=C2\Sc3ccccc3N2C)cc1C.[I-],-69.6%
13,CSc1cccc(NC(=O)CN(C2CCCCC2)S(C)(=O)=O)c1,-7.59%
14,CN(C)S(=O)(=O)c1ccc(NC(=O)c2ccc(Br)o2)cc1,-9.84%
15,CCNC(=S)Nc1ccc(Cc2nc3ccccc3[nH]2)cc1,9.19%
16,COC(=O)c1cc(-c2ccc(Cl)cc2Cl)n[nH]1,14.1%
17,CCOC(=O)Nc1c(O)ccc2oc(C)c(-c3ccccc3)c12,-1.49%
18,COc1cc(NC(=O)CSc2nc(C)c(C)c(C)n2)c(C)cc1[N+](=O)[O-],0.898%
19,C#CC[N+](C)(C)CCCCCCCC.[Br-],-15.9%
